Source: PubChem BioAssay
A selection: hits, their analogues and other compounds. The true share with any hit is near 1.7%.
PME-1 inh = blocks human protein phosphatase methylesterase 1 | Q9Y570 | recombinant PME-1, FP-Rh probe fluorescence polarization | inhibition, % at 5.9 µM | 320,000 tested, 0.53% active | AID 2130;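 active = inhibition above the campaign mean of all compounds plus 3 SD, cut at about 26% in these data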;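 also: competitive labeling of PME-1 active site by serine hydrolase directed probe; 0% = PME-1 with DMSO and 100% = wells lacking PME-1 enzyme; inhibitors block probe labeling so polarization falls and inhibition rises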
LYPLA1 counter = blocks human lysophospholipase 1, a PME1 counter-screen | recombinant LYPLA1, FP-Rh probe fluorescence polarization | O75608 | inhibition, % at 5.9 µM | 320,000 tested, 0.16% active;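 active = inhibition above the mean of all tested compounds plus 3 SD, set per campaign, cut at about 14% in these data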;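 also: inhibitors block serine hydrolase probe labeling of LYPLA1 so polarization falls; 0% = enzyme with DMSO and 100% = wells lacking LYPLA1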
LYPLA2 inh = blocks human lysophospholipase 2, a PME1 counter-screen; O95372; recombinant LYPLA2, FP-Rh probe fluorescence polarization; inhibition, % at 5.9 µM; 320,000 tested, 0.38% active;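 active = inhibition above the screen-wide mean plus 3 SD, limit set per campaign, cut at about 26% in these data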;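 also: 0% = LYPLA2 with DMSO and 100% = wells lacking LYPLA2 enzyme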
Target sequence (O95372 whole entry, looked up): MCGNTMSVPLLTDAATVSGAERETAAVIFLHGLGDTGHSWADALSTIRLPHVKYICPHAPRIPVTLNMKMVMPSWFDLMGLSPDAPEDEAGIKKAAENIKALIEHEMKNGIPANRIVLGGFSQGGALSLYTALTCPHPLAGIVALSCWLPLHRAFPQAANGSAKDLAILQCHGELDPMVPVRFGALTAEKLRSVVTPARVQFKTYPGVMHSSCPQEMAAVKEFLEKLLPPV
GSTO1 inh = GSTO1 inhibition, counter-screen for RBBP9 inhibitors; P78417; recombinant GSTO1, activity-based probe fluorescence polarization; inhibition, % at 5.96 µM; 300,000 tested, 1.1% active; AID 1974;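 active = inhibition above the campaign mean inhibition plus 3 SD, cut at about 35% in these data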;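 also: 0% = GSTO1-1 with DMSO and 100% = wells lacking GSTO1-1 enzyme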
Target sequence (P78417 whole entry, looked up): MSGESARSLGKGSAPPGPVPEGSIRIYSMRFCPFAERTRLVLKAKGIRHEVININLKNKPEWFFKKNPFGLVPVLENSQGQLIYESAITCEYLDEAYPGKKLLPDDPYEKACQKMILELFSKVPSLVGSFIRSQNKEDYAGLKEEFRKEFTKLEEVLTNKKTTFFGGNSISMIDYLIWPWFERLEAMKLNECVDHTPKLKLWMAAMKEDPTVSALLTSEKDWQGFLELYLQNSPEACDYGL
PAD4 inh = blocks human protein arginine deiminase 4; inhibition, % at 6.36 µM; recombinant PAD4, RCA probe fluorescence polarization; Q9UM07; 330,000 tested, 0.41% active;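 active = percent inhibition above a cutoff equal to the mean of all tested compounds plus 3 SD, cut at about 15% in these data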;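 also: 0% = PAD4 with RCA probe and DMSO and 100% = probe without PAD4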
Fam108B inh = blocks mouse Fam108B hydrolase in RBBP9 counter-screen; recombinant Fam108B, FP-Rh probe fluorescence polarization; inhibition, % at 9.51 µM; 300,000 tested, 0.33% active; AID 1947;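 active = inhibition above the screen mean inhibition plus 3 SD, computed separately per campaign, cut at about 18% in these data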;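 also: inhibitors lower polarization as less probe binds the enzyme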
GSTO1 inh conf = GSTO1 (human) inhibition, confirmation; recombinant GSTO1, probe fluorescence polarization; inhibition, % at 5.96 µM; shares compounds with GSTO1 inh; 2,400 tested, 54% active;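 active = inhibition above the primary screen's cutoff, its mean inhibition plus 3 SD, cut at about 35% in these data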;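 also: loss of polarization as inhibitors block binding of rhodamine sulfonate ester activity probe; 0% = GSTO1 with DMSO and 100% = wells lacking GSTO1 enzyme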
The depositor's hits bear a star; . = not tested or not shown.

SMILES	PME-1 inh	LYPLA1 counter	LYPLA2 inh	GSTO1 inh	PAD4 inh	Fam108B inh	GSTO1 inh conf
O=[N+]([O-])c1ccc(O)c(C=Nc2cccc3ccccc23)c1	-4	-1	3	52*	-11	7	16
O=C1c2ccccc2C(=O)c2c1oc(C(F)(F)F)c2C(=O)c1ccccc1	4	-3	-4	62*	2	5	71*
CCN1C[C@@H]2[C@@H]3C(=O)N(C)C(=O)[C@@H]3[C@](C)(C(=O)OC)N2C1=NC	.	.	.	.	2	.	.
CN1C(=O)CC(N2CCN(c3ccccc3)CC2)C1=O (centres undefined)	-1	4	12	3	-4	0	.
Cc1cc(=O)[nH]c(-n2[nH]c(C)cc2=O)n1	-2	1	-4	26	-1	3	.
O=C(CCl)Nc1c2c(nn1-c1ccccc1)CSC2	-1	-3	-2	98*	1	-3	98*
CCOC(=O)c1c(C)[nH]c(C)c1S(=O)(=O)NCC(=O)Nc1ccccn1	0	2	5	-3	-3	2	.
COc1ccc(Br)cc1/C=N/Nc1cccc(C(=O)O)c1	-1	4	5	6	3	3	.
CCOC(=O)C1CCCN(C2=C(NS(=O)(=O)c3ccc(Br)cc3)C(=O)c3ccccc3C2=O)C1 (centres undefined)	15	1	-2	43*	-10	6	11
COCCN(C(=O)COC(=O)c1cc2c(s1)CCC2)c1c(N)n(Cc2ccccc2)c(=O)[nH]c1=O	-12	-3	2	52*	5	14	36*
CCOC(=O)c1c(C)n(C)c2cc(Br)c(O)c(O)c12	4	4	2	45*	-10	-2	13
COCCNc1c([N+](=O)[O-])c(=O)n(-c2ccccc2)c2ccccc12	-1	0	-1	6	3	0	.
Cc1cc(C)n(CCN(C)C(=O)C2CCC(=O)N(CCN3CCOCC3)C2)n1 (centres undefined)	0	2	4	2	4	1	.
O=C(N/N=C/c1ccc(N2CCOCC2)c([N+](=O)[O-])c1)c1ccc(F)cc1	4	1	0	-3	9	3	.
CC(C)Nc1ccc(C(CC(N)=O)NC(=O)Cc2ccc(Cl)cc2)cc1[N+](=O)[O-] (centres undefined)	-1	2	-2	23	0	1	.
CCOc1ccc(/C=N/NC(=O)c2nnn(-c3nonc3N)c2-c2ccc(OCC)cc2)cc1	-5	-5	-4	6	3	2	.
Cc1ccc(OCc2cc(C(=O)N3CCc4[nH]cnc4C3c3ccccn3)no2)cc1C (centres undefined)	1	3	0	4	-7	0	.
O=C(/C=C/c1ccc(OCCCF)cc1)NCc1ccc(Cl)cc1	-1	-2	0	-6	-1	-2	.
Cc1ccccc1NC(=O)CSc1nnc(Cc2ccccc2)c(=O)n1N	-3	-3	3	17	-4	-1	.
O=C(CCC1CCCC1)NNC(=O)c1ccc(F)cc1	-1	-3	-5	.	4	.	.
Cc1cccc(NC(=S)N2CCN(C(=O)c3ccco3)CC2)c1	6	2	1	4	-5	4	.
COc1ccc(NS(=O)(=O)c2cccc(C(=O)NNC(=O)c3ccccc3O)c2)cc1	-4	-3	-3	47*	3	1	9
CSc1ccccc1NC(=O)COC(=O)c1ccccc1Cc1ccccc1	-3	-2	-2	69*	-1	2	4
O=C1CC(CC(=O)N/N=C/c2ccccc2[N+](=O)[O-])=NN1	-6	-3	1	52*	14	-3	12
O=S(=O)(c1ccccc1)c1cc(O)ccc1O	-10	-5	-1	64*	2	-3	9
SMILES	PME-1 inh	LYPLA1 counter	LYPLA2 inh	GSTO1 inh	PAD4 inh	Fam108B inh	GSTO1 inh conf
O=C1CN(C(=O)COC(=O)CNC(=O)c2ccccc2)c2ccccc2N1	0	3	-1	89*	-3	-1	3
COC(C[C@@H]1O[C@H]1[C@H](O)[C@@H](C)OCc1ccccc1)OC	-6	5	6	40*	1	-2	7
Fc1ccccc1-c1csc(=Nc2cccnc2)n1CCCn1ccnc1	-4	0	1	41*	-4	-3	5
COc1cc(O)cc2cc3c(c(O)c12)C(=O)CC(C)(O)O3 (centres undefined)	1	0	2	47*	-5	-4	31
CCC(=O)OC1(C)C(=O)C2=COC(c3ccc(OC)cc3)=CC2=C(Br)C1=O (centres undefined)	4	2	-1	33	-10	-3	.
O=C(Nc1ccccc1)c1cn(CCBr)cn1	-2	-2	4	62*	0	1	73*
CCN(c1ccccc1)S(=O)(=O)c1cc(NC(=O)C2CC2)ccc1Cl	.	.	.	.	-6	.	.
Cc1cc([N+](=O)[O-])c2c(c1C)C1C=CCC1C(c1ccccn1)N2 (centres undefined)	7	0	6	52*	-1	12	10
CCc1ccc(NC2=NC(C(=O)c3ccccc3)CC(=O)N2)cc1 (centres undefined)	4	-2	5	4	0	3	.
CCN(CC)S(=O)(=O)c1cccc(C(=O)N/N=C/c2ccc(O)c(O)c2O)c1	11	-12	-9	63*	-1	11	20
Cc1onc(-c2ccc(Cl)cc2)c1-c1ccnn1S(=O)(=O)c1cccc(C(F)(F)F)c1	-6	-2	-5	4	-5	2	.
COc1cc(=O)[nH]c(SC(C)C(=O)Nc2cc(C)on2)n1 (centres undefined)	4	0	0	2	1	0	.
CCCC(=O)NNc1c2ccccc2nc2ccccc12	-2	2	1	4	-3	0	.
COC(=O)CCC(=O)OC1(C)C(=O)C=C2C=C(C3CC3)N(CCc3c[nH]c4ccccc34)C=C2C1=O (centres undefined)	5	3	5	28	11	0	.
Cc1ccc(C)c(S(=O)(=O)Nc2ccc(O)c3ccccc23)c1	-4	-1	5	53*	-5	-1	0
Cc1onc(-c2ccccc2)c1C(=O)NNC(=O)c1ccccc1O	-5	1	7	47*	2	4	6
Clc1ccc(-c2nnc(SCc3nc(-c4ccccc4)no3)o2)cc1	-4	-2	-2	40*	0	-6	46*
